Key:
Assay type in all cases: functional
[1] = molecular target: Solute carrier family 2, facilitated glucose transporter member 1 (Homo sapiens) (UniProt P11166); assay: ST_JUDE_LEISH: Cytotoxicity at 2uM final concentration against transgenic Leishmania Mexicana promastigotes LmGLUT1 that are glucose transport deficient and complemented with the human glucose transporter GLUT1. Activity is measured by DNA content using SYBR green in vitro
[2] = molecular target: Hexose transporter 1 (Plasmodium falciparum) (UniProt O97467); assay: ST_JUDE_LEISH: Cytotoxicity at 2uM final concentration against transgenic Leishmania Mexicana promastigotes LmPfHT that are glucose transport deficient and complemented with the Plasmodium falciparum hexose transporter. Activity is measured by DNA content using SYBR green in vitro
[3] = molecular target: Glucose transporter (Leishmania mexicana) (UniProt O61059); assay: ST_JUDE_LEISH: Cytotoxicity at 2uM final concentration against transgenic Leishmania Mexicana promastigotes LmGT2 that are glucose transport deficient and complemented with the L. Mexicana glucose transporter 2. Activity is measured by DNA content using SYBR green in vitro

Sequence of Solute carrier family 2, facilitated glucose transporter member 1 (Homo sapiens) (P11166 whole entry): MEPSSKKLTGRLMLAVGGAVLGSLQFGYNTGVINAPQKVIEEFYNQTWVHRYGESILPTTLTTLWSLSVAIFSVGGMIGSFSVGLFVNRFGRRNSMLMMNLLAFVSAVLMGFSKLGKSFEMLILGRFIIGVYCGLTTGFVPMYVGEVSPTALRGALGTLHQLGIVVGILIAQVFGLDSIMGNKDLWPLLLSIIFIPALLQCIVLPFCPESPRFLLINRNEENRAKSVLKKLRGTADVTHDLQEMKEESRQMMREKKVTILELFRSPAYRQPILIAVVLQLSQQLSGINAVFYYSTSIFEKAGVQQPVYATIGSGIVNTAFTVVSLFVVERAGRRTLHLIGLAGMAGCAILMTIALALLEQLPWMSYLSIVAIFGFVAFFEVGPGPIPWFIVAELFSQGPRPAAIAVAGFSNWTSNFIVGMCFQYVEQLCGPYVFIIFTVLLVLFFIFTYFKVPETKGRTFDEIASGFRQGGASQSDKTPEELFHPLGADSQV

SMILES | inhibition [1] [%] | inhibition [2] [%] | inhibition [3] [%]
CCc1ccc(NC(=O)c2ccc(CN3CCCN(CCC(C)C)CC3)cc2)cc1 | 7.61 | 4.69 | 5.85
CC(Oc1ccc(Cl)cc1)C(=O)Nc1cc(C(F)(F)F)ccc1-n1cncn1 (stereo unspecified) | 2.69 | 3.5 | 3.88
CC(O)C1CCCCN1C(=O)c1cccc(-c2ccc(-c3nc4cc(C(F)(F)F)ccc4[nH]3)cc2)c1 (stereo unspecified) | 0.8 | 0.3 | 1
O=C(/C=C/c1ccc(Cl)c(Cl)c1)NCCCCCCN1CCN(C(=O)Nc2cc(Cl)nc(Cl)c2)CC1 | 2.96 | 2.93 | 2.49
CC(C)N1CCN(C(=O)c2ccc(CNCCCN3CCN(c4cccc(Cl)c4Cl)CC3)s2)CC1 | 1.17 | 1.06 | -0.54
CN1CCN(CC2(Nc3nccc(NCCc4cn(C)c5ccccc45)n3)CCCCC2)CC1 | 0.99 | 1.78 | -1.09
CCCNCc1c(O)ccc2c(CNCCC)c(O)ccc12 | 0.17 | -0.89 | 0.49
Cc1cc(N2CCCC2)nc(NC(=N)Nc2cccc(C(F)(F)F)c2)n1 | 6.6 | 7.28 | 2.22
CCc1cn2c3c(cc(C(=O)N[C@@H](Cc4ccccc4)[C@H](O)CNCCOC)cc13)N(C)S(=O)(=O)CC2 | 5.11 | 2.43 | 3.91
Cc1cc(C(=O)CN2C(=O)NC3(CCOc4ccccc43)C2=O)c(C)n1Cc1ccco1 (stereo unspecified) | 5.85 | 4.77 | 3.86
COc1cccc2c(NCCNc3ccnc4c(OC)cccc34)ccnc12 | 6.77 | 6.99 | 7.99
CC(C)(CNC(=O)C1CCN(Cc2ccc(Cl)cc2)CC1)c1nc(-c2ccc(Cl)c(O)c2)c(-c2ccncc2)[nH]1 | 6.62 | 6.8 | 9.13
Cc1cccc(C)c1CNc1ccnc2cc(C#N)ccc12 | 3.83 | 3.15 | 2.98
O=C(Nc1ccc(-c2nc3ccccc3[nH]2)cc1)C1CCN(Cc2cccc(F)c2F)CC1 | 24.2 | 28.4 | 16
COc1ccccc1CNc1ccnc(NCCc2cccc(C(F)(F)F)c2)n1 | 7.85 | 8.92 | 2.54
CCOc1ccc(-c2nonc2NC(=O)c2ccccc2F)cc1OCC | -0.17 | 1 | 1.47
CN(Cc1ccc(-c2ccc(C(F)(F)F)cc2)cc1)C(=O)Cn1c(CCc2cccc(F)c2F)nc(=O)c2ccc(N3CCN(CCN4CCCCC4)CC3)nc21 | 7.76 | 7.16 | 3.71
NC1=Nc2ccc(Cl)cc2C1(O)c1ccccc1 (stereo unspecified) | 1.25 | 1.33 | 0.97
Cc1[nH]c(C)c(-c2ccc(Br)cc2)c(=O)c1Cl | 4.57 | 3.47 | 3.22
Cc1cc(-c2ccc3c(c2)CCN(CCC2CCC(NC(=O)/C=C/c4cccc(F)c4)CC2)CC3)on1 (stereo unspecified) | 2.32 | 0.47 | 3.42
CCNc1cc(C(=O)N[C@@H](Cc2ccccc2)[C@H](O)CNC2C3CC4CC(C3)CC2C4)cc(N2CCCCS2(=O)=O)c1 (stereo partly specified) | 0.69 | 0.88 | -1.02
CCN1CCCC1CN(Cc1ccc(-c2ccc(C(F)(F)F)cc2)cc1)C(=O)Cn1c(CCc2cccc(F)c2F)nc(=O)c2ccccc21 (stereo unspecified) | 1.13 | 2.82 | 1.11
COc1c(C)[nH]c(C)c(-c2ccc(Oc3cccc(C(F)(F)F)c3)cc2)c1=O | 10.2 | 10.6 | 4.46
O=C(COc1ccccc1)N(Cc1ccc(-c2ccc(CNC3Cc4ccccc4C3)cc2)cc1)C1CCNCC1 | 2.8 | 2.48 | 2.61

SMILES | inhibition [1] [%] | inhibition [2] [%] | inhibition [3] [%]
OC(COc1ccccc1-c1nc2ccccc2o1)CN1CCCN(CCc2ccccc2)CC1 (stereo unspecified) | -0.28 | -1.19 | -0.36
OC(CNC1CCCCC1)Cn1c2ccccc2c2ccccc21 (stereo unspecified) | 9.36 | 7.72 | 3.35
COc1ccc(Cn2ncc3c4c(N)nc(N)nc4ccc32)cc1OC | 86.6 | 82.8 | 73
CN(C)c1nc2cc(-n3cnc4cc(-c5ccc(Cl)cc5)sc4c3=O)ccc2n1CCCN1CCCC1 | 12 | 13.9 | 6.91
COc1cc(N)c(Cl)cc1C(=O)NCC1CCN(c2nc(C)cc(C)n2)CC1 | 1.37 | 0.61 | -0.76
Cc1nc(C(C)Nc2nncc(-c3ccc(Cl)cc3)n2)cs1 (stereo unspecified) | 1.13 | 0.17 | 1.17
CCN(CC)CCCn1c(N)c(-c2nc3ccccc3[nH]2)c2nc(C#N)c(C#N)nc21 | 7.13 | 6.56 | 4.63
Cc1ccc(CNC(=O)[C@H](CCCN)Nc2nc(Nc3ccccc3)ncc2C)cc1 | 1.37 | 0.93 | 1.15
Oc1ccccc1CN1CCN(C(c2ccccc2)c2ccccc2)CC1 | 3.02 | 6.5 | -0.06
CN(C)CCCc1cc2c(cc1Cl)CCN2C(=O)Nc1ccc(-c2ccncc2)c2ccccc12 | -2.58 | -1.62 | -3.5
Cc1cccc(-c2nc3cc(NC(=O)c4ccc([N+](=O)[O-])o4)ccc3o2)c1 | 6.53 | 7.69 | 2.04
CCc1cc(C(=O)c2cccc(C)c2)c(NC(=O)CN2CCN(C(=O)c3ccco3)CC2)s1 | 2.38 | 2.67 | 2.44
Oc1ccc2[nH]c(-c3cccc(F)c3)nc2c1CN1CCC(O)(c2ccccc2)CC1 | 3.21 | 4.5 | 1.7
CC[C@H](C)CNC(=O)c1cncc(-c2ccc(CNC3Cc4ccccc4C3)cc2)c1 | 6.08 | 6.72 | 5.96
CC1N=C(N)N=C(N)N1OCc1cccc2ccccc12 (stereo unspecified) | 1.93 | 0.04 | 1.84
O=c1[nH]c2c(cc1CNC1CCCCC1)c(-c1cccc(F)c1)nn2-c1ccccc1 | 1.69 | 0.38 | -3.71
COc1cc(F)c2ncc(Cl)c([C@@H](O)CN3CCC(NCc4cc5c(cn4)OCCO5)CC3)c2c1 | 9.42 | 8.83 | 5.13
CN1CCN(CC(=O)Nc2cccc(-c3cccc(-c4nc5ccccc5[nH]4)c3)c2)CC1 | -0.57 | -0.37 | -3.47
Clc1ncnc2scc(-c3ccc(Br)cc3)c12 | 7.74 | 6.35 | 3.52
N=C(NCc1ccccc1)Nc1nc(-c2ccc(OCCCn3ccnc3)cc2)cs1 | 29.9 | 35.3 | 15.5
CC(C)n1c(C2CCN(CC3CCN(C(=O)/C=C/c4ccc(Cl)c(Cl)c4)CC3)CC2)nc2ccccc21 | 0.12 | -1.72 | -0.72
O=C(Nc1cccc(-c2ccc(-c3nc4ccccc4[nH]3)cc2)c1)Nc1ccc2c(c1)OCO2 | 1.14 | 1.8 | 0.06
NC(=O)c1cccc(CNC(=O)NC[C@H]2CN(Cc3ccc(Cl)c(Cl)c3)CCO2)c1 | 7.5 | 6.84 | 6.5
CCCc1cc(N2CCC(N3CCCC3)CC2)nc(Nc2ccc(OC)cc2)n1 | 1.06 | 2.18 | 0.63

SMILES | inhibition [1] [%] | inhibition [2] [%] | inhibition [3] [%]
CCCCN(Cc1cnccc1-c1ccc(Br)cc1)c1ccc(C(O)(C(F)(F)F)C(F)(F)F)cc1 | 3.94 | 3.75 | 0
Cc1nc2ccc(NC(=O)Nc3ccnc4ccc(C(F)(F)F)cc34)cc2o1 | 5.89 | 10.7 | 5.33
CN(C)CCNC(=O)c1ccc(-c2ccc3c(Nc4ccccc4)c(C(N)=O)cnc3c2)cc1 | 1.31 | 1.74 | 2.36
O=C(Nc1cccc(C(F)(F)F)c1)c1ccc(S(=O)(=O)NCC2CCCN2CC2CCCCC2)cc1 (stereo unspecified) | 1.8 | 3.93 | -0.18
N#Cc1ccc(CN2CCCN(Cc3cccc(NC(=O)c4ccc(-c5ccccc5)cc4)c3)CC2)cc1 | 1.73 | 9.67 | 4.12
Cc1c(C(=O)N2CCc3cc4nccc(N5CCN6CCC[C@H]6C5)c4cc32)cnn1-c1ccc(C#N)cc1 | 3.57 | 3.55 | 2.9
CCNC1=NC2=C(CC(C(C)(C)C)CC2)C2(CCC(C(C)(C)C)CC2)S1 (stereo unspecified) | 4.57 | 4.3 | 1.15
CCN(CC)CCOc1c(Cl)cc(Cl)cc1CNCCCNc1cc(=O)c2ccccc2[nH]1 | 0.34 | 1.03 | 4.06
COc1ccc(CNc2ncnc3c2[nH]c2ccc(F)cc23)cc1 | 7.12 | 7.69 | 4.52
COc1ccc2nccc(N/N=C/c3ccccc3[N+](=O)[O-])c2c1 | 2.92 | 4.3 | 0.03
CN1CCCc2ccc(NC(=O)Nc3ccc(-c4ccccc4)cc3)cc2C1 | -3.44 | 0.82 | -0.14
CCOC(=O)c1cc(C(=O)NCCCCN2CCC(c3ccc4c(c3OC)CCCC4)CC2)ccc1-c1ccc(C(F)(F)F)cc1 | -2.37 | 4.37 | 1.36
Cc1cc(OCCCN2CCC(NS(=O)(=O)c3cc(Br)c(Cl)s3)CC2)c2ccccc2n1 | -1.11 | -0.46 | -0.25
COc1ccc2nc3cc(Cl)ccc3c(NCCCCN)c2c1 | 2.17 | 1.49 | 0.04
O=C1OC(c2ccccc2)(c2ccccc2)CN1CC1CCN(Cc2ccc(O)c(Cl)c2)CC1 | 70 | 70.4 | 32.2
O=C(NC1CCN(Cc2ccc(F)cc2)CC1)c1ccc(-c2cccc(C(F)(F)F)c2)s1 | 9.61 | 9.88 | 1.44
CCCCCN1CCCN(Cc2cccc(NC(=O)c3cc4ccccc4s3)c2)CC1 | 1.99 | 1.5 | 3.66
O=C(/C=C/c1ccccc1Cl)Nc1ccc(Br)c(OCCN2CCN(CCN3CCCC3)CC2)c1 | 4.13 | 3.71 | 4.6
Cc1ccc(-n2nc(-c3ccccc3)c3cc(C(=O)NCCN)sc32)cc1 | -2.29 | -1.78 | -6.61
Fc1cccc(COc2ccc(Nc3ncnc4sc(C#C[C@H]5CCCN5)cc34)cc2F)c1 | 0.5 | 2.54 | 0.52
CCN(CC)CCCN(CCCN(CC)CC)c1cc(C)nc(Nc2ccc(Br)cc2)n1 | 0.34 | 0.99 | -0.4
Cc1ccc2nc(C)cc(N/N=C/c3ccc([N+](=O)[O-])o3)c2c1 | 14.9 | 12.8 | 9.98
c1cncc(CCNCc2ccc(-c3ccc(-c4nc5ccccc5[nH]4)s3)cc2)c1 | 8.43 | 6.34 | 0.7
O=C(NCCCCCN1CCC(c2c[nH]c3ccccc23)CC1)Nc1ccc(Br)cc1 | -0.87 | -1.37 | -0.48

Reference: ChEMBL document CHEMBL3433997, “St. Jude Leishmania screening dataset” (2016)
